We go through 39 molecules from PubChem BioAssay AID1508622 (National Center for Advancing Translational Sciences (NCATS), 2021).

Active and inactive are the calls of the source. The call rests on the fitted dose curve; in most records, active means well fitted activation curve with a large enough effect; inconclusive means small, poorly fitted or top-dose-only effect; inactive means no such curve, though single readings can be large or run the other way.
Potency means the concentration at half of the fitted maximal effect.

This assay is described as follows: Confirmatory qHTS for Identification of Small Molecule Activators of Huntingtin-Antisense Promoter Activity. The note with it: HEK293 HTT-AS promoter firefly luciferase reporter, 24 h; series mostly up to 57.5 µM; activity change, positive = activation: at the top concentration. In outline:
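Activity normalized between vehicle control (0%) and zero RLU (-100%) from firefly luminescence (Dual-Glo). Compounds, up to 57.5 uM final, incubated 24 h at 37C on HEK293 reporter cells plated 24 h earlier.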
A general note: In qHTS, concentration-response curves come from the screen itself.
On to `Cc1cc(C)cc(NC(=O)CCCn2c3ccccc3c(=O)c3ccccc32)c1`, for which the “activity change, positive = activation” value is -35.3% (inactive). As to `Cc1ccc(S(=O)(=O)N(CC(=O)NCCc2ccc(Cl)cc2)c2ccccc2C)cc1`, the “activity change, positive = activation” value is -36.2% (inactive). On the same count and under the same terms, the same measure for `Cc1ccccc1CN1c2ccccc2-c2nc(SCC(=O)Nc3cc(F)ccc3F)ncc2S1(=O)=O`: -31% (inactive); for `O=C(c1cccs1)N(Cc1cccnc1)c1nc2ccc(F)cc2s1`: -81.4% (inactive). Same read-out and setting: to `CC(C)c1ccc(Nc2c(-c3ccccn3)nc3ccccn23)cc1` belongs -93.2% (inactive). Consider `CCOc1ccc(C(=O)Nc2ccc(S(=O)(=O)N3CCCCC3c3cccnc3)cc2)cc1` (centres undefined), for which the “activity change, positive = activation” value was -70.1% (inactive). For `CN(C)Cc1c(C(=O)NCCOc2ccc(C(=O)NO)cc2)oc2ccccc12`, the Potency was 7.57 µM (active). As to `CCOC(=O)c1oc2c(c1C)-c1nn(Cc3ccc(Cl)cc3)cc1CC2`, the “activity change, positive = activation” value is -14.9% (inactive). Same read-out and setting: the same measure for `O=C(CSc1nc(-c2ccc(F)cc2)[nH]c1-c1ccc(F)cc1)Nc1ccc2c(c1)OCCO2`: -52.4% (inactive); for `CC(=O)c1c(C)oc2ccc(N(C(=O)c3ccncc3)S(=O)(=O)c3ccc(F)cc3C)cc12`: -60.5% (inactive).

For `CC(=O)c1ccc(N2CCN(c3ncnc4onc(C)c34)CC2)cc1`, the “activity change, positive = activation” value was -93.4% (inactive). Same read-out and setting: the same measure for `COc1ccc(N(CC(=O)N2CCN(c3cccc(C)c3C)CC2)S(=O)(=O)c2c(C)noc2C)cc1`: -28.1% (inactive); for `COc1ccc(-c2onc(C)c2C)cc1S(=O)(=O)N1CCc2ccccc21`: -80.5% (inactive); for `CCCCOc1ccc(CNC(=O)c2cc3n(n2)CCCN(Cc2ccc(C)cc2)C3=O)cc1`: -89.4% (inactive). For the molecule `COC(=O)[C@]12CCC(C)(C)C[C@@H]1[C@@H]1C(=O)C=C3[C@@]4(C)C=C(C#N)C(=O)C(C)(C)[C@@H]4CC[C@@]3(C)[C@]1(C)CC2`, the “activity change, positive = activation” value was -17% (inactive). The same measure, in the same setting: the same measure for `Cc1nc2sccn2c(=O)c1S(=O)(=O)Nc1ccc(N2CCOCC2)c(Cl)c1`: -36.8% (inactive).

As for `CCCN(c1ccccc1CC)S(=O)(=O)c1ccc2c(c1)CC(C)N2C(=O)C1CC1` (centres undefined), the “activity change, positive = activation” value was -79.9% (inactive). Turning to `Cc1ccc(S(=O)(=O)NCCc2csc(-c3ccc(Cl)cc3)n2)cc1`, the “activity change, positive = activation” value was -93.4% (inactive). On the same count and under the same terms, the same measure for `Cc1ccc(N2CCN(C(=O)c3nn(C)c4c3CS(=O)(=O)c3ccccc3-4)CC2)c(C)c1`: -26% (inactive); for `COc1ccc(-c2nc3sc(CCNS(=O)(=O)c4ccccc4)c(C)n3n2)cc1`: -7.69% (inactive). Still for that read-out and setting: to `CCc1ccc(-n2nc(C)c3c(C(=O)Nc4cccc(C(F)(F)F)c4)cc(C)nc32)cc1` belongs -31% (inactive). As for `Cc1ccc(Cl)cc1N1CCN(C(=O)C2CCN(S(=O)(=O)c3ccc4c(c3)oc(=O)n4C)CC2)CC1`, the “activity change, positive = activation” value is -28% (inactive). As for `O=C(Nc1ccc(Br)cc1)c1cc(S(=O)(=O)NC2CCCC2)ccc1F`, the “activity change, positive = activation” value was -17.5% (inactive). Still for that read-out and setting: the same measure for `CCOc1ccc(NC(=O)c2ccc(F)c(S(=O)(=O)NCc3ccc4c(c3)OCO4)c2)cc1`: -56.8% (inactive); for `Cc1ccc(NC(=O)c2ccc(F)c(S(=O)(=O)N3CCc4ccccc4C3)c2)cc1F`: -91.6% (inactive). Still for that read-out and setting: to `COc1ccc(N2CCN(C(=O)c3ccc4c(=O)n(CCc5ccc(OC)c(OC)c5)c(=O)[nH]c4c3)CC2)cc1` belongs -61.7% (inactive); to `CCn1c(CN2CCCCC2)nc2cc(NC(=O)c3ccc([N+](=O)[O-])cc3)ccc21`, -26.6% (inactive); to `Cc1c(C(=O)Nc2ccc(F)cc2)oc2ccc(S(=O)(=O)N3CCCCCC3)cc12`, -29.7% (inactive). Still for that read-out and setting: the same measure for `COc1ccc(CNC(=O)c2cccc(N3CCCS3(=O)=O)c2)cc1OC`: -95.9% (inactive); for `CC(C)C1C(=O)Nc2ccc(S(=O)(=O)NCc3ccc(Cl)cc3)cc21` (centres undefined): -66.1% (inactive). For the molecule `COc1ccc2sc(N(Cc3cccnc3)C(=O)c3cccs3)nc2c1`, the “activity change, positive = activation” value was -46.8% (inactive). On the same count and under the same terms, to `CCc1ccc(NC(=O)c2ccc(F)c(S(=O)(=O)N3CCC4(CC3)OCCO4)c2)cc1` belongs -82.6% (inactive); to `COc1ccc(-n2ccnc2SCC(=O)Nc2cccc(OC)c2)cc1`, -49% (inactive); to `CC(C)[C@H](CO)Nc1nc(Nc2ccc(C(=O)O)c(Cl)c2)c2ncn(C(C)C)c2n1`, -3.92% (inactive).

Regarding `Cc1ccc(S(=O)(=O)n2nc(-c3ccccc3)nc2NCc2ccccc2Cl)cc1`, the “activity change, positive = activation” value is -23.3% (inactive).

For `CCc1ccc(CNC(=O)c2cc3cc(S(=O)(=O)N4CCCCC4)ccc3n2C)cc1`, the “activity change, positive = activation” value is -28.2% (inactive). Same read-out and setting: to `Cc1ccccc1Cc1c(C)nc2c(-c3ccccc3)c(C)[nH]n2c1=O` belongs -38.5% (inactive).

As to `COc1ccc(C(=O)N2CCC(c3nc4ccccc4s3)CC2)cc1Cl`, the “activity change, positive = activation” value was -92.9% (inactive).

With `Cc1nc(-c2ccc(S(=O)(=O)Nc3ccc(C)c(N(C)C)c3)cc2)co1`, the “activity change, positive = activation” value was -93.7% (inactive).
